According to PubChem BioAssay (NCATS):
Where “and” joins values, the source holds several entries; their conditions need not be identical. Identical values can stand only once. Records with an inconclusive call do not appear. Calls of active or inactive are those of the source. Unless noted, calls follow the shape of the dose curve; as a rule, active = well fitted curve in the direction sought with a large enough effect; inconclusive = small, poorly fitted or top-dose-only effect, or another doubt; inactive = no such curve, though single readings can be large; an effect the other way counts as inactive or inconclusive.

Tests used:
[1] = Cell Viability - BJ (AID 421; calls by dose curve;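 also: potency is read from the fitted curve at half-maximal effect; cells exposed to compound for 40 hours at 37 °C before readout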); conditions: BJ fibroblast viability, qHTS
Outline: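 Normal human BJ foreskin fibroblasts, 1500/well in complete medium, treated 40 hr at 37 °C. Cellular ATP by CellTiter-Glo luminescence; normalized to DMSO and 100 uM tamoxifen, AC50 from Hill fit.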

[2] = Cell Viability - HepG2 (AID 433; calls by dose curve;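 also: potency is read from the fitted curve at half-maximal effect; potency for ATP loss meaning cytotoxicity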); conditions: qHTS
Outline: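 HepG2 cells, 1500 per well, treated 40 hr at 37 °C in complete medium; viability from intracellular ATP by CellTiter-Glo luminescence. Normalized to DMSO and 100 uM tamoxifen; AC50 from Hill fit of qHTS concentration-response.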

[3] = Cell Viability - MRC5 (AID 434; calls by dose curve;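 also: potency is read from the fitted curve at half-maximal effect; potency reflects cytotoxicity seen as loss of intracellular ATP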); conditions: MRC5 lung fibroblast viability, qHTS
Outline: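 MRC5 normal human lung fibroblasts, 1500 cells/well, exposed to compound for 40 hr at 37 C. Cellular ATP was read by CellTiter-Glo luminescence; data normalized to DMSO and 100 uM tamoxifen, with AC50 from Hill fits.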

[4] = Cell Viability - SK-N-SH (AID 435; calls by dose curve;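 also: potency is read from the fitted curve at half-maximal effect; compound exposure lasted 40 h at 37 °C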); conditions: SK-N-SH neuroblastoma cell viability qHTS
Outline: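 SK-N-SH neuroblastoma cells (1500/well) treated 40 h at 37 °C in complete medium; viability read as cellular ATP by CellTiter-Glo luminescence. Normalized to DMSO and 100 uM tamoxifen; AC50 from Hill fits of qHTS concentration-response.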

[5] = Cell Viability - NIH 3T3 (AID 541); conditions: NIH 3T3 cell viability, qHTS; activity change, negative = cytotoxicity: at 92.2 µM (top of the series);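 also: plate controls were DMSO alone for no effect and tamoxifen positive control for full effect; nearly all actives have a fitted effect of over 25% in size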
Outline: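 NIH 3T3 mouse embryo fibroblasts (1000 cells/well) were plated in complete medium and treated with compound for 40 hr at 37 °C. Viability was read as intracellular ATP by CellTiter-Glo luminescence; AC50 values came from Hill-equation fits of concentration-response data.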

[6] = Cell Viability - HUV-EC-C (AID 542); conditions: HUV-EC-C endothelial cell viability, qHTS; series mostly up to 92.2 µM; also: % is scaled to controls: 0 for no effect and ±100 for the full control effect; nearly all actives have a fitted effect of over 35% in size
Outline: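 HUV-EC-C normal human vascular endothelial cells, 1000 cells/well, pre-incubated 5 hr at 37 °C, then exposed to compounds for 40 hr at 37 °C in complete medium. Viability measured as intracellular ATP by CellTiter-Glo luminescence; AC50 from Hill fits.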

[7] = Cell Viability - H-4-II-E (AID 543); conditions: H-4-II-E rat hepatoma viability; series mostly up to 92.2 µM; also: % is scaled to controls: 0 for no effect and ±100 for the full control effect; nearly all actives have a fitted effect of over 35% in size
Outline: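 Rat hepatoma H-4-II-E cells (1500/well) were plated, incubated 5 hr at 37 °C, then exposed to compounds for 40 hr at 37 °C. Cellular ATP was read by CellTiter-Glo luminescence; AC50 came from Hill-equation fits of concentration-response data.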

[8] = Cell Viability - SH-SY5Y (AID 544); conditions: SH-SY5Y neuroblastoma cell viability; viability change, negative = cytotoxic: at 92.2 µM (top of the series); also: nearly all actives have a fitted effect of over 55% in size
Outline: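 Human neuroblastoma SH-SY5Y cells (1500/well) in complete medium were exposed to compounds for 40 hr at 37 °C; intracellular ATP was then quantified by CellTiter-Glo luminescence after 20 min at room temperature. AC50 came from Hill-equation concentration-response fits.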

[9] = Cell Viability - Renal Proximal Tubule (AID 545); conditions: renal proximal tubule cells viability; at 91.7 µM (top of the series), primary cells of rat origin unless noted; also: nearly all actives have a fitted effect of over 40% in size
Outline: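 Rat renal proximal tubule primary cells, 1000/well, exposed to compounds for 40 hr at 37 °C in complete medium; cellular ATP read by CellTiter-Glo luminescence. AC50 from concentration-response fitted with standard Hill equation.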

[10] = Cell Viability - Mesenchymal (AID 546); conditions: mesenchymal cells viability, qHTS; series mostly up to 91.7 µM;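 also: cells exposed to compound for 40 hours before reading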
Outline: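 Human kidney mesenchymal cells from normal renal glomeruli, 1000 cells/well, rested 5 hr at 37 °C, then treated 40 hr at 37 °C in complete medium. Cellular ATP read by CellTiter-Glo luminescence; AC50 from Hill-equation fits.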

[11] = Cellular Toxicity (caspase-3) Jurkat (AID 655); conditions: Jurkat caspase-3 activation, luminescence, DMSO = 0%, tamoxifen = 100%; at 92.2 µM (top of the series);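 also: cells exposed to compound for 16 h at 37 °C before reading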
Outline: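 Jurkat cells (5000/well) in complete medium exposed 16 h at 37 C; caspase-3/7 activity read by Caspase-Glo luminescence after 20 min at room temperature. Normalized to DMSO and 100 uM tamoxifen; AC50 from Hill fits.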

[12] = Cellular Toxicity (caspase-3) HUV-EC-C (AID 656); conditions: HUV-EC-C cells, caspase-3 activation (apoptosis), vehicle = 0, 100 µM tamoxifen = 100%; series mostly up to 92.2 µM
Outline: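 HUV-EC-C cells (1000/well) in complete medium, compound-treated 16 h at 37 °C; caspase-3/7 activity read by Caspase-Glo 3/7 luminescence. Normalized to DMSO (basal) and 100 uM tamoxifen (100%); AC50 from Hill-equation concentration-response fits.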

[13] = qHTS Assay for Identification of Small Molecule Inducers of Hypoxia Response (AID 2120; active = well fitted curve in the direction sought with a large enough effect in the signal ratio, with a control signal flat, not every such curve was filed as active; the % refers to the signal ratio; also: 0% is about no effect); conditions: hypoxia response reporter cells, beta-lactamase ratio readout; series mostly up to 104 µM
Outline: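 HRE-beta-lactamase reporter in CellSensor HRE-bla ME-180 cells, 2500 cells/well in Opti-MEM with 0.5% dialyzed FBS; compounds tested as titration series, 17 h at 37 degrees C. CCF4 substrate 2.5 h at room temperature; AC50 from 460/530 nm ratio.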

[14] = qHTS assay for small molecule agonists of retinoid X receptor alpha signaling (AID 588544); conditions: HEK293T RXRa-UAS-bla, beta-lactamase reporter, 18 h; 530 nm emission
[15] = qHTS assay for small molecule antagonists of retinoid X receptor alpha signaling (AID 588546; active = well fitted inhibition curve with a large enough effect in the signal ratio, with a control signal flat, not every such curve was filed as active; the % refers to the signal ratio;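 also: cells stimulated with 9-cis-retinoic acid as agonist; % is scaled to controls: 0 for no effect and ±100 for the full control effect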); conditions: HEK293T RXRa-UAS-bla, beta-lactamase ratio, antagonist mode; measured here: W530 green channel, cytotoxicity proxy
Outline: (§1)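 Beta-lactamase reporter inhibition, read as CCF4 fluorescence ratio (ex 405, em 460/530 nm) after 2 h at RT. HEK293T UAS-bla cells, 2500/well, were stimulated with 9-cis-RA at 500 or 100 nM final alongside test compound for 18 h at 37 C.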

[16] = biological target: Retinoic acid receptor RXR-alpha (Homo sapiens) (UniProt P19793); assay: as above; conditions: HEK293T RXRa-UAS-bla, beta-lactamase ratio, antagonist mode
Sequence of Retinoic acid receptor RXR-alpha (Homo sapiens) (P19793 whole entry, looked up): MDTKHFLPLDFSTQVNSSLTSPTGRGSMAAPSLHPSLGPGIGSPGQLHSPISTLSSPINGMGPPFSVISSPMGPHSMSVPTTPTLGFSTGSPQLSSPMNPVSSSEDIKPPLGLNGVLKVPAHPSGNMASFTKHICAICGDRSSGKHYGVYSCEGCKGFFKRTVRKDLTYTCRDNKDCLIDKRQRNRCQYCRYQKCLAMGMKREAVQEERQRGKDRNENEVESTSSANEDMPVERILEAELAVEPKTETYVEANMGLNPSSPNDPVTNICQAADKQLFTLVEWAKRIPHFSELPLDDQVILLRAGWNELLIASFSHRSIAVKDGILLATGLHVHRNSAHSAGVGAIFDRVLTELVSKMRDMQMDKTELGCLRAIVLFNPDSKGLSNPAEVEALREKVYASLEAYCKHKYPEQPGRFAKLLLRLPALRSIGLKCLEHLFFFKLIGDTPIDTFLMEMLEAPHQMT
Outline: as §1

[17] = biological target: Peroxisome proliferator-activated receptor alpha (Homo sapiens) (UniProt Q07869); assay: qHTS assay for small molecule agonists of the peroxisome proliferator-activated receptor alpha (PPARalpha) signaling pathway (AID 651778); conditions: PathHunter PPARalpha complementation, chemiluminescence, 6 h; stronger effect = higher value; also: % of control where 0% means no effect
Sequence of Peroxisome proliferator-activated receptor alpha (Homo sapiens) (Q07869 whole entry, looked up, the tested form may be a part): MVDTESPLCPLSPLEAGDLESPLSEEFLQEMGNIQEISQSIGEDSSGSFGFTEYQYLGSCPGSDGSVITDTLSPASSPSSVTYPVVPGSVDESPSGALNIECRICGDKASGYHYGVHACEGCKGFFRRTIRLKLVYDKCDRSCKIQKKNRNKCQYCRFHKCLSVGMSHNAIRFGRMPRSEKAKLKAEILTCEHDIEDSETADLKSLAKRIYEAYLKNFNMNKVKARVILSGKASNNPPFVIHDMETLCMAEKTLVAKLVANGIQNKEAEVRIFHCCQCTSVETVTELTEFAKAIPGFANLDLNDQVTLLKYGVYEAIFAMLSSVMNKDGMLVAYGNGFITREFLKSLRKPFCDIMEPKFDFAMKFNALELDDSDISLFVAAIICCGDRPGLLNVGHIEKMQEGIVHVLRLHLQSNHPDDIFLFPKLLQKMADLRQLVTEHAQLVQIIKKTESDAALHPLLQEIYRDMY
Outline: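 Enzyme-fragment complementation assay in which ligand-bound PPARalpha translocates and forms an active enzyme that generates chemiluminescence. Cells were plated overnight, exposed to compound for 6 hr at 37 C, and then given detection reagent for 60 min at room temperature.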

[18] = qHTS assay for small molecule agonists of the antioxidant response element (ARE) signaling pathway measured by Nrf2-dependant transcriptional activity - cell viability counter screen (AID 720653; active = well fitted curve in the direction sought with a large enough effect in the repeat runs; an effect the other way counts as inactive or inconclusive; also: % is scaled to controls: 0 for no effect and ±100 for the full control effect); conditions: ARE-bla HepG2 viability, CellTiter-Glo ATP luminescence, 16 h; stronger effect = lower value
Outline: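 ARE-bla HepG2 cells treated with compounds for 16 h at 37C; this counter screen measures viability as intracellular ATP by CellTiter-Glo luminescence after 30 min at room temperature.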

[19] = qHTS assay for cell viability of HEK293 cells (AID 743288); conditions: ATP luminescence (CellTiter-Glo), 18 h; max response: stronger effect = lower value; also: % is scaled to controls: 0 for no effect and ±100 for the full control effect; nearly all actives have a fitted effect of over 50% in size
Outline: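 Parental HEK293 cells, 2,000 per well, preincubated at least 5 h at 37 C, then exposed to compounds in DMSO for 18 h at 37 C. Viability by CellTiter-Glo ATP luminescence after 30 min at room temperature.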

[20] = qHTS assay for cell viability of the p53RE-bla HCT-116 cell line (AID 743292); conditions: p53RE-bla HCT-116 viability, ATP luminescence, 16 h; series mostly up to 95 µM; also: % is scaled to controls: 0 for no effect and ±100 for the full control effect; nearly all actives have a fitted effect of over 55% in size
Outline: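 ATP-based luminescence, 16 h compound exposure at 37 C, p53RE-bla HCT-116 cells at 4,000/well.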

| Compound | Potency [1] | Potency [2] | Potency [3] | Potency [4] | activity change, negative = cytotoxicity [5] | Potency [6] | Potency [7] | Potency [8] | activity change, negative = cytotoxicity [9] | outcome [10] | caspase-3 activation [11] | outcome [12] | outcome [13] | max response [14] | max response [15] | max response [16] | max response [17] | max response [18] | max response [19] | Potency [20] |
| --- | --- | --- | --- | --- | --- | --- | --- | --- | --- | --- | --- | --- | --- | --- | --- | --- | --- | --- | --- | --- |
| O=C(Cl)/C=C/C(=O)Cl | > 92 µM (inactive) | > 92 µM (inactive) | > 92 µM (inactive) | > 92 µM (inactive) | 9.76% (inactive) | inactive | inactive | inactive | 2.59% (inactive) | inactive | 0.334% (inactive) | inactive | inactive | -9% | -3.67% | -3.28% (inactive) | -3.04% (inactive) | 3.07% (inactive) | 1.49% (inactive) | inactive |
| Nc1c(Cl)c(Cl)nc(C(=O)O)c1Cl | > 92 µM (inactive) | > 92 µM (inactive) | > 92 µM (inactive) | > 92 µM (inactive) | -10.1% (inactive) | inactive | inactive | inactive | -10.2% (inactive) | inactive | 0.643% (inactive) | inactive | inactive | 27.1% | 15% and 5.55% and 11.1% | -3.97% (inactive) and -1.67% (inactive) and -10.4% (inactive) | 0.0872% (inactive) and -2.27% (inactive) and -1.09% (inactive) | 5.28% (inactive) and -6.28% (inactive) and -12.8% (inactive) | -0.605% (inactive) and -10.4% (inactive) and -8.99% (inactive) | inactive |
| Oc1ccc(Cl)cc1Cl | > 92 µM (inactive) | > 92 µM (inactive) | > 92 µM (inactive) | > 92 µM (inactive) | -8.01% (inactive) | inactive | inactive | inactive | -7.07% (inactive) | inactive | 3.55% (inactive) | inactive | inactive | 1.97% | -7.11% and -14.1% | -2.36% (inactive) and -1.51% (inactive) | 1.17% (inactive) and -0.592% (inactive) | -19.8% (inactive) and -1.01% (inactive) | 3.78% (inactive) and -2.5% (inactive) | inactive |
| CCC[CH2][Sn]([Cl])([Cl])[Cl] | > 92 µM (inactive) | > 92 µM (inactive) | > 92 µM (inactive) | > 92 µM (inactive) | -25.6% (inactive) | inactive | inactive | inactive | -9.62% (inactive) | inactive | 1.34% (inactive) | inactive | inactive | -13.2% and -14.8% | -9.08% and -6.63% | -1.26% (inactive) and -2.57% (inactive) | 0.179% (inactive) and -1.51% (inactive) | -3.93% (inactive) and 8.73% (inactive) | 9.1% (inactive) and -10.4% (inactive) | inactive |
| ClC(Cl)=C(Cl)Cl | > 92 µM (inactive) | > 92 µM (inactive) | > 92 µM (inactive) | > 92 µM (inactive) | -22.9% (inactive) and 3.64% (inactive) | inactive | inactive | inactive | -15.6% (inactive) and -5.24% (inactive) | inactive | -0.349% (inactive) and -0.592% (inactive) | inactive | inactive | 4.54% and -3.27% | -6.82% and -0.572% | 2.53% (inactive) and 3.68% (inactive) | -0.144% (inactive) and -2.45% (inactive) | 5.48% (inactive) and 2.15% (inactive) | 2.96% (inactive) and -9.63% (inactive) | inactive |
| O=NN(CCO)CCO | > 92 µM (inactive) | > 92 µM (inactive) | > 92 µM (inactive) | > 92 µM (inactive) | -23.2% (inactive) | inactive | inactive | inactive | -10.4% (inactive) | inactive | -1.33% (inactive) | inactive | inactive | -8.04% | -0.955% | 16.4% (inactive) | -4.3% (inactive) | -8% (inactive) | -4.1% (inactive) | inactive |
| CCOc1ccc(N)cc1 | > 92 µM (inactive) | > 92 µM (inactive) | > 92 µM (inactive) | > 92 µM (inactive) | -11.8% (inactive) | inactive | inactive | inactive | -1.23% (inactive) | inactive | -0.901% (inactive) | inactive | inactive | -1.09% | -4.66% | -3.13% (inactive) | 3.04% (inactive) | 1.12% (inactive) | 7.24% (inactive) | inactive |
| C=CC(=C)C | > 92 µM (inactive) | > 92 µM (inactive) | > 92 µM (inactive) | > 92 µM (inactive) | -9.16% (inactive) | inactive | inactive | inactive | 5.45% (inactive) | inactive | 0.843% (inactive) | inactive | inactive | 8.28% | -1.77% | -0.537% (inactive) | 4.78% (inactive) | -2.67% (inactive) | 2.66% (inactive) | inactive |
